From PMC7819943, “Rice protein-binding microarrays: a tool to detect cis-acting elements near promoter regions in rice”
Over roughly 39,000 sequences, “fluorescence intensity (a.u.)” has its median near 4,300; the highest 2% begin near 39,000. What follows is part of a selection rich in the highest values, with near analogues and random picks from the rest.

Each sequence was assayed against T1, OsSMF1 (Oryza sativa, UniProt Q6ZLB0 1-436) (assay: protein-binding microarray (RPBM); PBS, 2% BSA, 51.3 ng/ul salmon testes DNA, 50 uM zinc acetate, 200 nM TF, 25 C, 1 h; high values mean tight binding). Details: protein: recombinant; tags: N-terminal polyhistidine and DsRed monomer fusion (pET32a); chain copies: 2; label: CyDye5-dUTP incorporated in the synthesized complementary strand; 3' TTTTT single-stranded linker to array surface; dsDNA, one strand shown.
T1 sequence: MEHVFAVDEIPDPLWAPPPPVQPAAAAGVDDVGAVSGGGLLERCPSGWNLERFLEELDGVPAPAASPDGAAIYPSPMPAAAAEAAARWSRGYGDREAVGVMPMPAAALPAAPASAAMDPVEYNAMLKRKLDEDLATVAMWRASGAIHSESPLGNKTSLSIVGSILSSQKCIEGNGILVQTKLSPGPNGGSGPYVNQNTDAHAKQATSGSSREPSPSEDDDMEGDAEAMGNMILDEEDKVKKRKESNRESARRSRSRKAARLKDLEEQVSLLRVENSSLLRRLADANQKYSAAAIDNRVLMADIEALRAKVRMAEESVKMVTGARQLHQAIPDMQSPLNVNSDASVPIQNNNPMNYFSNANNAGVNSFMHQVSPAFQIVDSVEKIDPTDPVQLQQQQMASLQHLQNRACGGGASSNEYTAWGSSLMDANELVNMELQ
How it was run: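 The binding signal for each feature is its fluorescence intensity in arbitrary units. An Axon 4000B scanner was used to read a custom Agilent array that had been made double-stranded with Cy5-dUTP primer extension, blocked with 2% BSA, incubated at 25 °C for 1 h with 200 nM protein in PBS, 2% BSA, salmon testes DNA and 50 µM zinc acetate, and washed. The protein was an N-terminal polyhistidine–DsRed transcription factor fusion from E. coli BL21-CodonPlus, purified on Ni–NTA.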

Row | Sequence | binding signal
1 | TTATAAATTAAATTTTATGTAATGAAAATAATATCATTGGCGGAGTCACCTAGTGCAG | 3900 fluorescence intensity (a.u.)
2 | ACCACGACCACCACAACACCACCACCTCTTCTCCTAGTCACGGAGTCACCTAGTGCAG | 3570 fluorescence intensity (a.u.)
3 | CGTCGCCTCGCCTCGTCACGGCCGCCTCCGCCATCGCCTCCGGAGTCACCTAGTGCAG | 6060 fluorescence intensity (a.u.)
4 | GGGGTGAGGTGAGGTTACCACGTCGGCGACGGTGAGGAAGCGGAGTCACCTAGTGCAG | 6110 fluorescence intensity (a.u.)
5 | AATTACATAATTTTAATACGAAGATGAATGATCAAATATACGGAGTCACCTAGTGCAG | 56600 fluorescence intensity (a.u.)
6 | AATGCTGCAATTTCTCGTTGACTAGACTTCACATGCAGCTCGGAGTCACCTAGTGCAG | 5400 fluorescence intensity (a.u.)
7 | ATAAAAGAGAAGAGCAGCAGGCCAGCTGCAGGACGGACTTCGGAGTCACCTAGTGCAG | 3820 fluorescence intensity (a.u.)
8 | TACATTATATTCAATTCTAACTTTCGGAAATATTATATAGCGGAGTCACCTAGTGCAG | 26900 fluorescence intensity (a.u.)
9 | AATGCTAAGGGACAACGTCAGCGGGTTAGTGCAAGGTAAGCGGAGTCACCTAGTGCAG | 6630 fluorescence intensity (a.u.)
10 | TGTGACCGGTTTTGATTAGTTAAGGGACGCCGGGTATCTGCGGAGTCACCTAGTGCAG | 31600 fluorescence intensity (a.u.)
11 | CCGCGTCCGTACTCTCTAGCCTGCGGGTAAGCAACGAACTCGGAGTCACCTAGTGCAG | 45200 fluorescence intensity (a.u.)
12 | TGTAAACATCCCATACTGGCTCTTACGCAAAACTTTCACCCGGAGTCACCTAGTGCAG | 54100 fluorescence intensity (a.u.)
13 | GATAAAGGTCTCTATTTGCATGACATATATCGTTACTATACGGAGTCACCTAGTGCAG | 3570 fluorescence intensity (a.u.)
14 | CTTCCTTTGATAATATAATATATAGATAAATTCTCTAAGACGGAGTCACCTAGTGCAG | 3200 fluorescence intensity (a.u.)
15 | AAAATTTATTCATCCATCGTCATAATTTTAATTATATGCACGGAGTCACCTAGTGCAG | 4150 fluorescence intensity (a.u.)
16 | AAAATGTCATGTAACTACGCCATTGGACCATAAATATTTTCGGAGTCACCTAGTGCAG | 13600 fluorescence intensity (a.u.)
17 | TTTCACCCGGGACTAAAGATCGCTATCTTTAGTCCCGGATCGGAGTCACCTAGTGCAG | 52600 fluorescence intensity (a.u.)
18 | TAGTCCTCCTTGGCTACGGTGTCATAGATCGAGGCCTCCGCGGAGTCACCTAGTGCAG | 50200 fluorescence intensity (a.u.)
19 | GCGTACGGCTGCCTAATGCAGAGCCTGACGTGGCGAGCTGCGGAGTCACCTAGTGCAG | 17400 fluorescence intensity (a.u.)
20 | ACAGGTGCACGCACACGTGCCGCATCAACCAGACAGCCACCGGAGTCACCTAGTGCAG | 3360 fluorescence intensity (a.u.)
21 | AAAACCTGACTTTGCATCATTAGACGATTTGTCCATTGAACGGAGTCACCTAGTGCAG | 3160 fluorescence intensity (a.u.)

Row | Sequence | binding signal
22 | TATGTTCATTTCCTTATTTGCCTCTCGTCATGTCTCTTGACGGAGTCACCTAGTGCAG | 3420 fluorescence intensity (a.u.)
23 | ACAGTACTTGGCTGTAGCGGGCATCTTGTCCTGGCATGTGCGGAGTCACCTAGTGCAG | 3600 fluorescence intensity (a.u.)
24 | CGGCCCACCCACCAACCACCACCACCACCACCACACCCGCCGGAGTCACCTAGTGCAG | 3740 fluorescence intensity (a.u.)
25 | CATCCATCCGGTCAAAGCAGCCGGCCACGTGGCGTGTCCCCGGAGTCACCTAGTGCAG | 28100 fluorescence intensity (a.u.)
26 | ATATAAGATGTAACTATTACGATGTTTCATGATACAAGTACGGAGTCACCTAGTGCAG | 15000 fluorescence intensity (a.u.)
27 | TCACCGGTCTCATCCCCGTCATATGCATCCTTATCTCCAACGGAGTCACCTAGTGCAG | 4020 fluorescence intensity (a.u.)
28 | CTTGCATTCCTTTTCTTCTCCTGAACTATATAAACACACTCGGAGTCACCTAGTGCAG | 3290 fluorescence intensity (a.u.)
29 | CGCCGCCGCCGTCGCTGCCGCCGCCGCCGCCGCCTAGGGTCGGAGTCACCTAGTGCAG | 29300 fluorescence intensity (a.u.)
30 | GCGTGCGCGTCGACGTCGTCACCGCCGTCCACGGCGTAGTCGGAGTCACCTAGTGCAG | 5680 fluorescence intensity (a.u.)
31 | AAACAACCAACTTTGCCTGCAAAACGGCAAAGAGATTAACCGGAGTCACCTAGTGCAG | 3920 fluorescence intensity (a.u.)
32 | AAAATTATTAACTTCTTGTTTCGATCACCCTAATAAATAGCGGAGTCACCTAGTGCAG | 41000 fluorescence intensity (a.u.)
33 | GGAATAAATTATTTATCATTGGACCTACATGTCATGGACACGGAGTCACCTAGTGCAG | 3950 fluorescence intensity (a.u.)
34 | AGGAGGTAGGATAGTTCCCTCCGTAATGGATCGAGGATGTCGGAGTCACCTAGTGCAG | 42000 fluorescence intensity (a.u.)
35 | CTTTTCCCCGACTAAACACACCCATACTGTCAAAAGGTAACGGAGTCACCTAGTGCAG | 26800 fluorescence intensity (a.u.)
36 | TCTGGACCACATAAACGAGAGAGAGAGAGAAGTCCAAGCCCGGAGTCACCTAGTGCAG | 47900 fluorescence intensity (a.u.)
37 | CAGGTGGTGGTGGCCATTAGTTAGTGGCAAATGTGGAAGGCGGAGTCACCTAGTGCAG | 3220 fluorescence intensity (a.u.)
38 | GCAGCGCCATGAAAGCGCATGGCATGCATGCACTGCACTGCGGAGTCACCTAGTGCAG | 3520 fluorescence intensity (a.u.)
39 | TTGTTGAAGCAGTTTAATGTTAATAGTATACTAACATTAACGGAGTCACCTAGTGCAG | 28600 fluorescence intensity (a.u.)
40 | TCCGTTGAGATCAGCACTTTCTAGCAGCTGTACAAGAGACCGGAGTCACCTAGTGCAG | 3740 fluorescence intensity (a.u.)
41 | AGATTTGTGCTCTGACCCACTTCACTCACTTAGTCTCTAGCGGAGTCACCTAGTGCAG | 3630 fluorescence intensity (a.u.)
42 | CCAATTTGACGTGAAATGTTTAGATGATCTCTTGCCAGTACGGAGTCACCTAGTGCAG | 3150 fluorescence intensity (a.u.)
